Laboratory results published in PubChem BioAssay AID2675 (National Center for Advancing Translational Sciences (NCATS), 2010).
Screen size: about 280,000 compounds; about 100 (0.036%) were called active. About 11% were inconclusive and are not listed. Calls follow the shape of the dose curve; as a rule, active = well fitted inhibition curve with a large enough effect in the signal ratio, with a control signal flat (not every such curve was filed as active); inconclusive = small, poorly fitted or top-dose-only effect, or effect the other way, or a change in a side signal; inactive = no such curve, though single readings can be large or run the other way; the % refers to the signal ratio. The sample as a whole holds a higher share of actives than the screen did.

Molecular target: Muscleblind-like protein 1 (Homo sapiens) (UniProt Q9NR56)
Sequence (Q9NR56 whole entry, looked up): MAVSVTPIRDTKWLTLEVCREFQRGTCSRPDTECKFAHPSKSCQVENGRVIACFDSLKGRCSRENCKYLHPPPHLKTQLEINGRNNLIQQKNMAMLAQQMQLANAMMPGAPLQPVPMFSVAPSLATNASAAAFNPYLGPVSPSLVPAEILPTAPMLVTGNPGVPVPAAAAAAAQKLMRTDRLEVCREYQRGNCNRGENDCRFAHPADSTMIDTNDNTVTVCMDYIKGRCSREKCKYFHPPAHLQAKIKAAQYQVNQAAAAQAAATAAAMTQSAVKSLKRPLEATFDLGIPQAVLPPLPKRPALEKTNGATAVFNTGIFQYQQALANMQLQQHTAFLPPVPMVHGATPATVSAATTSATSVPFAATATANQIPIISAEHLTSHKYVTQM
Assay: qHTS Assay for Inhibitors of MBNL1-poly(CUG) RNA binding
Settings: TR-FRET MBNL1-His/biotin-(CUG)12 binding, 665/545 ratio; series mostly up to 57.5 µM
From the text: NIH Chemical Genomics Center [NCGC] NIH Molecular Libraries Probe Production Centers Network [MLPCN] MLPCN Grant: R03 MH087421-01 Assay Submitter (PI): Charles Thornton NCGC Assay Overview: Expanded CTG repeats in the 3' untranslated region of the DM protein kinase (DMPK) gene causes type I myotonic dystrophy (DM1). DM1 is a multi-systemic disease with a prevalence of 1/7000. Clinical features include myotonia, progressive muscle weakness and wasting, cardiac arrhythmia, insulin resistance, hypersomnolence, cataracts, and other symptoms. The pathogenic effect of expanded CTG repeats stems from deleterious effects of the mutant transcript. CUGexp mRNA accumulates in nuclear foci and sequesters proteins of the muscleblind family, of which MBNL1 is the most common family member in skeletal muscles. The binding interaction between MBNL1 and CUGexp tracts leads to deregulation of alternative splicing and is therefore a key molecular step in the pathogenesis of DM1. To target this binding interaction, we optimized a protein-RNA binding assay in 1536-well format for identification of small molecule inhibitors of biotinylated (CUG)12 and his-tagged MBNL1 binding. Protein-RNA complex of MBNL1-His and Biotin-(CUG)12 captures the detection reagents terbium-labeled anti-His antibody and streptavidin conjugated XL665. This brings the terbium label within close proximity to XL665 to allow time-resolved fluorescence resonance energy transfer (TR-FRET). Inhibitors of MBNL1-(CUG)12 binding will disrupt TR-FRET.
NCGC Assay Protocol Summary: This is a TR-FRET binding assay with MBNL1-His and Biotin-(CUG)12 RNA. The assay uses a ratiometric measurement. In the presence of MBNL1-(CUG)12 complex, the excitation energy is transferred to the XL665 acceptor label, causing emission at 665nm, while the 545nm donor signal […]. Data were normalized to the controls for basal activity (buffer only) and 100% activity (with MBNL1-(CUG)12). […] The final titration was 92 nM to 58 uM. (3) Add 1 ul of terbium labeled anti-His antibody (0.055 ng/ul final concentration) (4) Add 1 ul of streptavidin-XL665 (5 nM final concentration) (5) Incubate 60 min at room temperature (6) Detect the assay plate in a EnVision plate reader (PerkinElmer) with Ex=340 nm, Em1=665 nm and Em2=545 nm. Keywords: mytonic dystrophy type I, DM1, muscleblind like 1, MBNL1, CUG expansion, protein-RNA binding inhibitor, high throughput screening, MLSMR, MLSCN, NIH Roadmap, qHTS and NCGC
% is scaled to controls: 0 for no effect and ±100 for the full control effect; potency is read from the fitted curve at half-maximal effect.

Activity change, negative = inhibition, inactive:
O=C(CNc1cccc(S(=O)(=O)N2CCCCC2)c1)Nc1ccccc1F
Cc1c(C)c2ccc(OCC(=O)N3CCN(c4cccc(Cl)c4)CC3)cc2oc1=O
CC(=O)c1ccc(NC(=O)c2sc3nc4n(c(=O)c3c2C)CCCCC4)cc1
CC(=O)N1CCN(c2ccccc2NC(=S)NC(=O)c2cc3ccccc3o2)CC1
Cc1ccc2sc(N(CCN(C)C)C(=O)/C=C/c3cccs3)nc2c1C
CCC1Sc2ccc(S(=O)(=O)CCC(=O)NCc3cccs3)cc2NC1=O (stereo not given)
CN(CC1CCCO1)S(=O)(=O)c1ccc(C(=O)Nc2ccc(F)cc2)cc1 (stereo not given)
CC(=O)N1c2ccc(S(=O)(=O)NCCC(=O)N(C)C3CCCCC3)cc2CC1C (stereo not given)
CCCCC(CC)CNCc1cccn1CCN1CCOCC1 (stereo not given)
C[C@H]1[C@H]2c3nc4ccccc4n3C[C@H]1ON2C1CCCCC1
O=C1OC2(CCCCC2)CC2=C1C1O[C@](c3ccsc3)(Cc3ccccc31)O2 -2.14% [at 11.5 µM]
O=C(C1CCC(=O)N(C2CC2)C1)N1CCN(c2ccc(Cl)cc2)CC1 (stereo not given)
CC1CN(C(=S)Nc2ccccc2F)CC(C)O1 (stereo not given)
Cc1cc(C)c(SCCc2ccncc2)c(C)c1
O=S(=O)(c1cccc(Cn2nnc(-c3ccc(F)cc3)n2)c1)N1CCOCC1
Cc1ccc(CS(=O)(=O)CCC(=O)NCc2ccc(F)cc2)cc1
CC1(C(=O)NNC(=S)NCC2CCCO2)CC1(Cl)Cl (stereo not given)
CC1CCN(C(=S)NC(=O)c2ccccc2Br)CC1
COc1ccccc1CCNC(=O)c1c(C)nn(CC(C)C)c1Cl
Cc1ccc(OCC(=O)Nc2ccc(N3CCN(C(=O)c4ccco4)CC3)cc2)c(C)c1
COc1ccc(NC(=S)NCCNC(C)=O)cc1
COc1ccc(N2CCN(C(=O)Cn3cnc4sc(C)c(S(=O)(=O)N5CCOCC5)c4c3=O)CC2)cc1
CCOC(=O)C1(CCOC)CCN(Cc2cc3ccccc3s2)CC1
COc1ccc(CSc2nnnn2-c2ccc(O)cc2)cc1F
COc1ccc(C(=O)c2c(C)c(CCC#N)n3ccccc23)c(OC)c1
COc1ccc(N2CCN(S(=O)(=O)CCNC(=O)C34CC5CC(CC(C5)C3)C4)CC2)cc1
COc1ccc(CN(C)C(=O)Cc2ccsc2)c(OC)c1OC
COc1ccc(N2CCN(C(=O)[C@@H](NC(=O)c3cc(OC)cc(OC)c3)C(C)C)CC2)cc1
CCCCn1c(-c2cccc(C)c2)nc2cc3[nH]c(=O)c(C(C)C)nc3cc21
Cc1sc2ncn(CC(=O)NCCN(C)C)c(=O)c2c1S(=O)(=O)N1CCC(C)CC1
O=[N+]([O-])c1ccc(O)c(/C=N/Nc2ccccc2[N+](=O)[O-])c1
CCOCCCn1c(SCC(=O)Nc2cc(OC)ccc2OC)nc2ccccc2c1=O
O=C(Nc1ccc(Cl)cc1)c1cccc(OC(=S)N2CCOCC2)c1
COc1cc(Nc2nc3ccc(Cl)cc3n3cnnc23)cc(OC)c1OC
CCCOc1ccc(C2=CSC3=NCCN23)cc1Cl
Cc1ccc(-c2noc(C3CCCN(C(=O)c4cccc(Cl)c4)C3)n2)o1 (stereo not given)
Cc1ccccc1C(=O)N1CCN(c2ccc(NC(=O)c3cccs3)cc2)CC1
COc1cccc(Cn2cc(/C=N/NC(=O)c3cc(O)cc(O)c3)c3ccccc32)c1
COc1cc(C(=O)NCc2ccncc2)cc(Br)c1OCc1ccccc1
Cc1[nH]c(C)c(S(=O)(=O)N2CCN(c3cccc(C(F)(F)F)c3)CC2)c1C(=O)N1CCCCC1
CCC(CC)c1nnc(NC(=O)C2CCN(C(=O)c3ccco3)CC2)s1
C/C(=N\NC(=O)c1ccoc1C)c1ccccc1O
CCOCCCNc1nc(-c2ccccc2)nc2ccccc12
CC(=O)c1ccc(N2CCN(C(=O)C3CCN(S(=O)(=O)c4ccc5c(c4)CC(C)N5C(=O)C4CC4)CC3)CC2)cc1 (stereo not given)
CN(CC(=O)Nc1ccc(F)cc1)C(=O)c1ccc(-c2ccc(Cl)cc2)o1
Cc1cc(C)c(NC(=O)CN2CCCCCC2)c(C)c1
O=C(Nc1ccncc1)Nc1ccc(F)cc1
CCOc1ccc(NC(=O)CN2CCN(CC(=O)Nc3ccc(OC)cc3)CC2)cc1

Potency, active:
COc1ccc(Cc2n[nH]c(=S)n2NC(=O)Nc2ccc(C)cc2)cc1 25.1 µM
COc1cccc(NC(=O)Cn2cnc3sc(C)c(S(=O)(=O)N4CCN(C)CC4)c3c2=O)c1 31.6 µM
